Results filed as inconclusive are left out. The source made the active and inactive calls. Unless noted, calls come from the whole dose curve; as a rule, active = well fitted curve in the direction sought with a large enough effect; inconclusive = small, poorly fitted or top-dose-only effect, or another doubt; inactive = no such curve, though single readings can be large; an effect the other way counts as inactive or inconclusive.
What was measured:
[1] = Cytometric Cell-Based qHTS for Inhibitors of the mTORC1 Signaling Pathway in MEF (Tsc2-/-, p53-/-) Cells (AID 2660);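 note: Tsc2 and p53 null MEFs carrying empty vector with compound for 24 h; percent of cells above a phospho-rpS6 to PI ratio cutoff in each well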
Method in brief: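 Readout: Alexa-488 phospho-rpS6 (Ser235/236) intensity divided by PI intensity, thresholded against 7.5 nM rapamycin wells and reported as % positive cells. PI cell count served as the viability measure. Compound exposure was 24 hrs at 37 degree Celsius.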

[2] = High Content Imaging Cell-Based qHTS for Inhibitors of the mTORC1 Signaling Pathway in MEF (Tsc2-/-, p53-/-) Cells (AID 2666); conditions: at 38.3 µM (top of the series);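 note: percent of cells scored positive for phospho-rpS6 Ser235/236 immunostaining by imaging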
Method in brief: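 Cells were plated, dosed with compound after 24 hrs, and incubated another 24 hrs at 37 degree Celsius. Fixed cells were immunostained for phospho-rpS6 Ser235/236 and counterstained, and the normalized signal was scored as % active cells against rapamycin and DMSO controls.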

[3] = High Content Imaging Cell-Based qHTS for Inhibitors of the mTORC1 Signaling Pathway in MEF Cells (AID 2667);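 note: Tsc2-/- p53-/- MEFs stably re-expressing wild-type Tsc2 exposed 24 h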
Method in brief: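 Immunofluorescence for rpS6 phosphorylation in MEFs of Tsc2-/-, p53-/- background rescued with WT Tsc2. Compound exposure lasted 24 hrs. Inhibition was scored against rapamycin-treated control wells.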

[4] = biological target: Ubiquitin carboxyl-terminal hydrolase 2 (Homo sapiens) (UniProt O75604); test: qHTS Validation Assay for Inhibitors of Ubiquitin-specific Protease USP2a Using CHOP2 as the Reporter (AID 463106)
Method in brief: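 10nM USP2 core + cpd, 30min RT; add 25nM Ub-CHOP2/25nM substrate; 60min RT; FI 485/531nm. Buffer Tris pH 8.0, CaCl2, BME, CHAPS. Norm. to NEM = 100% inhibition; time-zero read flags fluorescent artifacts.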

[5] = biological target: DNA polymerase III PolC-type (Bacillus subtilis (strain 168)) (UniProt P13267); test: qHTS Validation Assay for the Inhibitors of DNA Replication in Gram-Positive Bacteria (AID 485295);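 note: reconstituted holoenzyme with PolC plus beta clamp SSB and primase; PicoGreen fluorescence of double-stranded DNA made on primed circular M13 template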
Method in brief: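 Inhibition of DNA synthesis by the reconstituted PolC holoenzyme, monitored through PicoGreen staining of dsDNA formed from ssM13Gori, dNTPs and NTPs, with compound preincubation and room-temperature reaction.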

[6] = biological target: Tumor susceptibility gene 101 protein (Homo sapiens) (UniProt Q99816); test: qHTS Validation Assay for Iinhibitors of HIV-1 Budding by Blocking the Interaction of PTAP/TSG101 (AID 485342; calls by dose curve)
Method in brief: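 Compound wells held the Tsg101 binding domain (10 uM) and a FITC-conjugated PTAP peptide (50 nM) in buffer at pH 7.5 containing 0.15 M NaCl and 0.01% Tween 20; polarization was recorded after 20 min, r.t.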

[7] = biological target: Beta-2 adrenergic receptor (Homo sapiens) (UniProt P07550); test: qHTS validation assay of beta-arrestin-biased ligands of beta2-adrenergic receptor (AID 485366)
Method in brief: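 Tango cells (recombinant beta2-AR with recombinant beta-arrestin; recruitment releases tTA driving luciferase) were treated with compounds titrated up to 46 microM for 18 hr at 37 degrees C. Luminescence gave %Activity, and concentration-response curves were curve-classified.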

[8] = biological target: ATP-dependent 6-phosphofructokinase (Trypanosoma brucei brucei) (UniProt O15648); test: qHTS Validation Assay to Find Inhibitors of T. brucei phosphofructokinase (AID 485368)
Method in brief: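 Compounds (up to 57 uM, titration series) were pinned into substrate buffer, then 1.25 nM PFK added; after 45 min at room temperature, ADP product was quantified by ADP-Glo luminescence and concentration-response curves fitted.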

[9] = biological target: Thioredoxin reductase 1, cytoplasmic (Rattus norvegicus) (UniProt O89049); test: qHTS Assay for Substrates of Mammalian Selenoprotein Thioredoxin Reductase 1 (TrxR1) (AID 488772);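 note: NADPH fluorescence in the first read after selenite addition and not the 8 min delta; a drop in NADPH fluorescence below the no-compound background marks a TrxR1 substrate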
Method in brief: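 Quantitative HTS in Tris-HCl buffer at pH 7.5 with EDTA and Tween-20, using rat TrxR1, 400 uM NADPH and 400 uM selenite (final). A fall in initial NADPH fluorescence relative to background marked substrate behaviour.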

[10] = biological target: Thioredoxin reductase 1, cytoplasmic (Rattus norvegicus) (UniProt O89049); test: qHTS Assay for Inhibitors of Mammalian Selenoprotein Thioredoxin Reductase 1 (TrxR1) (AID 488773); conditions: Potency: inhibition;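 note: drop in NADPH fluorescence over an 8 min run after selenite addition; nearly all actives have a fitted effect of over 40% in size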
Method in brief: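 Steps: enzyme (90 nM) plus NADPH (400 uM final), 5 min at ~22 deg C; compound added, 15 min; selenite (400 uM final) added; fluorescence followed for 8 min. Concentration-response curves derived from the normalized delta values.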

[11] = biological target: Flap endonuclease 1 (Homo sapiens) (UniProt P39748); test: qHTS Validation Assay for the Inhibitors of Human Flap endonuclease 1 (FEN1) (AID 488816)
Method in brief: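 Readings taken at 0 and 15 min after starting the reaction with 50 nM (final) substrate supplied the signal. Compounds had first sat with 10 nM FEN1 reagent for 15 min at room temperature. Values come from Hill-equation concentration-response fits.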

[12] = biological target: M-phase phosphoprotein 8 (Homo sapiens) (UniProt Q99549); test: qHTS Validation Assay for Inhibitors for MPP8 Chromodomain Interactions with Methylated Histone Tails (AID 488949);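 note: 50 nM MPP8 with 50 nM peptide preformed then compounds added for 30 min; AlphaScreen signal from MPP8 chromodomain bound to biotinylated H3K9me3 peptide; top concentration of the series differs between compounds; nearly all actives have a fitted effect of over 55% in size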
Method in brief: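 Chemiluminescent proximity assay: histidine-tag capture via nickel acceptor beads, biotin peptide via streptavidin donor beads. Protein and peptide each at 50 nM, pH 7.4, with 30 min incubations at room temperature for complex formation, compound exposure and bead binding.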

[13] = biological target: D(1A) dopamine receptor (Homo sapiens) (UniProt P21728); test: HTS Assay for Allosteric Agonists of the Human D1 Dopamine Receptor: Primary Screen for Agonists (AID 488981)
Method in brief: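 Calcium flux in an inducible, force-coupled HEK293 Trex D1 line (overnight at 30 C): agonist mode is the 180 s kinetic read after compound; potentiator mode is the following 180 s read after dopamine at EC20.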

[14] = biological target: D(1A) dopamine receptor (Homo sapiens) (UniProt P21728); test: HTS Assay for Allosteric Agonists of the Human D1 Dopamine Receptor: Primary Screen for Antagonists (AID 488983);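 note: calcium flux response to an EC80 dopamine challenge measured with no-wash dye; nearly all actives have a fitted effect of over 65% in size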
Method in brief: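 Cells are induced with tetracycline and incubated overnight at 30 C, then loaded with calcium dye for 30 to 90 minutes at room temperature. Compound addition is followed by a 180 s read, then an EC80 dopamine addition and another 180 s read.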

[15] = Nrf2 qHTS screen for inhibitors: Validation (AID 493153; active = well fitted inhibition curve with a large enough effect in the main read-out, with a control signal flat, not every such curve was filed as active); conditions: viability change: measured here: cytotoxicity max response
Method in brief: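 Luminescence from an ARE-firefly luciferase reporter in A549 cells gives Nrf2 inhibition; an earlier CellTiter-Fluor fluorescent read flags cytotoxicity. Cells in 5% FBS OPTI-MEM received compound dilution series for 18-24 h at 37°C.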

[16] = qHTS for Inhibitors of Cell Surface uPA Generation: Validation Assay (AID 493164)
Method in brief: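 RAW 264.7 cells (4000/well) were plated overnight, then exposed for 18 h at 37 C, 5% CO2 to compounds in a 7-point 1:5 titration (2.45 nM–38.3 uM final). Intracellular ATP was read by ATP-Lite luminescence.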

[17] = biological target: Peptidyl-prolyl cis-trans isomerase NIMA-interacting 1 (Homo sapiens) (UniProt Q13526); test: qHTS Validation Assay to Find Inhibitors of Pin1 (AID 504536; active = well fitted inhibition curve with a large enough effect in the polarisation, with a control signal flat, not every such curve was filed as active; the % refers to the polarisation)
Method in brief: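 Fluorescence polarization competition: compounds (titration) displace HiFluor-488-labeled Pin1-1b peptide from Pin1 (0.3 uM final) in pH 7.5 HEPES buffer with DTT, 10 min at room temperature; %Activity normalized to no-enzyme wells, curves fitted.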

[18] = biological target: Phosphoglycerate kinase, glycosomal (Trypanosoma brucei brucei) (UniProt P07378); test: qHTS Validation Assay to Find Inhibitors of Phosphoglycerate Kinase (AID 504547)
Method in brief: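 Inhibition of the enzyme is judged by a Kinase-Glo Plus luminescent signal following a one-hour incubation at room temperature. Because 1,3-BPG is unstable, it is made in situ by GAPDH at 100nM final; no-PGK wells define the baseline.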

[19] = biological target: phosphoglycerate mutase (Leishmania major) (UniProt Q4Q090); test: qHTS Validation Assay to Find Inhibitors of Phosphoglycerate Mutase (AID 504548)
Method in brief: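 Lm PGAM 1.25nM final; 100 mM TEA pH 7.6, 5 mM MgCl2, 0.01% Tween-20; 45 min RT; Kinase-GloPlus, 10 min; end-point luminescence. Enzyme-free wells as negative controls.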

[20] = biological target: Ubiquitin carboxyl-terminal hydrolase 1 (Homo sapiens) (UniProt O94782); test: Inhibitors of USP1/UAF1: Pilot qHTS (AID 504865);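 note: rhodamine fluorescence freed from ubiquitin-rhodamine substrate followed over time; top concentration of the series differs between compounds; nearly all actives have a fitted effect of over 35% in size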
Method in brief: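 Enzyme-free wells gave the negative control, while test wells held 1nM USP1/UAF1 preincubated with compound for 15 min at room temperature. Ub-Rho at 150nM final started the reaction, and fluorescence at 480/540 nm was recorded kinetically.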

[21] = qHTS for Inhibitors of ATXN expression: Validation of Cytotoxic Assay (AID 588349)
Method in brief: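 Read-out: ATP-based luminescence (CellTiter Glo) reflecting viability of HEK293 cells after 72 hr incubation at 37 degrees C with a concentration series of each compound.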

[22] = qHTS for Inhibitors of ATXN expression: Validation (AID 588378); note: nearly all actives have a fitted effect of over 75% in size
Method in brief: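 After a 2 h attachment and 24 h compound incubation, HEK293-ATXN2-FFLuc wells are read for fluorescence at 405 nm excitation/525 nm emission as a viability measure, then for Bright-Glo luminescence reflecting ATXN2 expression.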

[23] = biological target: Glutaminase kidney isoform, mitochondrial (Homo sapiens) (UniProt O94925); test: qHTS for Inhibitors of Glutaminase (GLS): LOPAC Validation (AID 624146);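 note: glutamate product detected by oxidase and peroxidase coupled Amplex red fluorescence gain; nearly all actives have a fitted effect of over 60% in size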
Method in brief: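 Read-out is an Amplex red fluorescence increase coupled through glutamate oxidase and HRP, measured before and after 30 min room-temperature incubation. hKGA is in 45 mM KH2PO4 (pH 8.2) with 0.02% Tween-20; glutamine added as 1mM solution.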

[24] = qHTS of Trypanosoma Brucei Inhibitors: LOPAC Validation (AID 624147)
Method in brief: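 Screened from lowest to highest concentration, compounds were pinned into TbPYK/substrate mixtures, and ADP (130 uM final) was added. Plates sat at room temperature for 45 min prior to Kinase-Glo Plus detection by luminescence.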

[25] = biological target: Glucagon-like peptide 1 receptor (Homo sapiens) (UniProt P43220); test: qHTS of GLP-1 Receptor Agonists: LOPAC Validation (AID 624148);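 note: luminescence from a luciferase reporter switched on by cAMP; higher luminescence signal means agonism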
Method in brief: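 Agonism scored as increased luciferase luminescence driven by cAMP in HEK293 clones carrying GLP-1R. Cells settled 12 hours, received compound for 4-6 hr at 37 deg C, 5% CO2, and were read after 12 min detection reagent at RT.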

[26] = qHTS of Nrf2 Activators: LOPAC Validation (AID 624149)
Method in brief: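 Luminescence read-out of ARE-luciferase activation: AREc32_Fluc cells treated with compounds for 24 hr at 37 deg C, then lysed with Steady-Glo for 30 min at room temperature before reading.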

[27] = HTS Assay for Allosteric Antagonists of the Human D2 Dopamine Receptor: Hit Validation in HTRF (AID 624455);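 note: stable D1 dopamine receptor cell line scored for blocking the D1 response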
Method in brief: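 First, antagonism was screened by calcium flux in a force-coupled, inducible Hek293 Trex D2 line challenged with EC80 dopamine. Hits then went into an HTRF assay in cells stably expressing D1, testing inhibition of the D1 response.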

[28] = qHTS for compounds that reverse cellular toxicity of Amyloid beta (A-beta) peptide in yeast: LOPAC Validation Assay (AID 720559)
Method in brief: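 Here, A-beta-toxic yeast grow with test compounds at 30 C for 48 hr before optical density at 600 nm is recorded; data are normalized against DMSO and the FeCl3-clioquinol control.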

[29] = qHTS for Activators of Parkin Expression: LOPAC Validation Assay (NLuc Reporter) (AID 720572)
Method in brief: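 Parkin promoter-driven FLuc/NLuc neuronal reporter cells; 24 h plating, 7-pt dose response, 24 h at 37 C/5% CO2; FLuc then NanoLuc reagent, 10 min each, luminescence; DMSO/positive control normalized.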

Sequence of Thioredoxin reductase 1, cytoplasmic (Rattus norvegicus) (O89049 whole entry, looked up): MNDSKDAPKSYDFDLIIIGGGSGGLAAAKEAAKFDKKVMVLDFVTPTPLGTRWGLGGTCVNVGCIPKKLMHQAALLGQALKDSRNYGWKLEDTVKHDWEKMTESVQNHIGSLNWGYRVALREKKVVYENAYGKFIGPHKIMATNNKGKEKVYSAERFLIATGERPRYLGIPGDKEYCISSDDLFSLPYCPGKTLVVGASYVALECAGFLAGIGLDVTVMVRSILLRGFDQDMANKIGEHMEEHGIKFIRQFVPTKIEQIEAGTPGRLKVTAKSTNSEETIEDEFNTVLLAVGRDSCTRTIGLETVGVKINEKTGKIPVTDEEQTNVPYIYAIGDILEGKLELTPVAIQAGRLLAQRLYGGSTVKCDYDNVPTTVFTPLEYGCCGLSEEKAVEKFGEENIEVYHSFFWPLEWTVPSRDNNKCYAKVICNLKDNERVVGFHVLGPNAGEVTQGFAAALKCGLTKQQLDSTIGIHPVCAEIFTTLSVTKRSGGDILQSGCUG
Sequence of D(1A) dopamine receptor (Homo sapiens) (P21728 whole entry, looked up): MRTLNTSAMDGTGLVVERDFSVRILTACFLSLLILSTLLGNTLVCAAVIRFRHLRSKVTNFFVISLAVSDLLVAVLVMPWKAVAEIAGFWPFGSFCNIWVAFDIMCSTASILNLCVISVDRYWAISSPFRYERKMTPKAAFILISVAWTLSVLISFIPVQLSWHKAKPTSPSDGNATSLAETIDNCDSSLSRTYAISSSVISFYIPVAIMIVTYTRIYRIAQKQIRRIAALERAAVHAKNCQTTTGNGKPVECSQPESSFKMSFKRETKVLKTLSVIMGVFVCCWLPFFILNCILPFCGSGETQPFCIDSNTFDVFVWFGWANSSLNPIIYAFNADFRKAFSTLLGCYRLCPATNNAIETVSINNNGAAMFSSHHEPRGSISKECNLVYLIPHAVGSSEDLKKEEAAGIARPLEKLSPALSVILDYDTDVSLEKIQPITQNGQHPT
Sequence of phosphoglycerate mutase (Leishmania major) (Q4Q090 1-553): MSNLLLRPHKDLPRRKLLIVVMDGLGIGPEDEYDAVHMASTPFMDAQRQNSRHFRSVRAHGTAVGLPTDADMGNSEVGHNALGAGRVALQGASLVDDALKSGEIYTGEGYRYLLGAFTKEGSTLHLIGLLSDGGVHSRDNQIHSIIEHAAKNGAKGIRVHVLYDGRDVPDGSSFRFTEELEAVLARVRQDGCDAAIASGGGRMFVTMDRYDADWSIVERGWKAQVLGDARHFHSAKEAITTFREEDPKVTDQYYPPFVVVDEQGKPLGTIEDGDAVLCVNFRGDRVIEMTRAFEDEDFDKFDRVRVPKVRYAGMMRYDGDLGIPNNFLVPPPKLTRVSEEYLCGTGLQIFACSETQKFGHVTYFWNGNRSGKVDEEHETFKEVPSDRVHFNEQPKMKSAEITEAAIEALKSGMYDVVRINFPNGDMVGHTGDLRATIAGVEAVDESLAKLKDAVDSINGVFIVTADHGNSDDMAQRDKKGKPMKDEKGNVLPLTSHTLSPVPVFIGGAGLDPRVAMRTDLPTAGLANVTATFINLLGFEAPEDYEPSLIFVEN
Sequence of M-phase phosphoprotein 8 (Homo sapiens) (Q99549 whole entry, looked up): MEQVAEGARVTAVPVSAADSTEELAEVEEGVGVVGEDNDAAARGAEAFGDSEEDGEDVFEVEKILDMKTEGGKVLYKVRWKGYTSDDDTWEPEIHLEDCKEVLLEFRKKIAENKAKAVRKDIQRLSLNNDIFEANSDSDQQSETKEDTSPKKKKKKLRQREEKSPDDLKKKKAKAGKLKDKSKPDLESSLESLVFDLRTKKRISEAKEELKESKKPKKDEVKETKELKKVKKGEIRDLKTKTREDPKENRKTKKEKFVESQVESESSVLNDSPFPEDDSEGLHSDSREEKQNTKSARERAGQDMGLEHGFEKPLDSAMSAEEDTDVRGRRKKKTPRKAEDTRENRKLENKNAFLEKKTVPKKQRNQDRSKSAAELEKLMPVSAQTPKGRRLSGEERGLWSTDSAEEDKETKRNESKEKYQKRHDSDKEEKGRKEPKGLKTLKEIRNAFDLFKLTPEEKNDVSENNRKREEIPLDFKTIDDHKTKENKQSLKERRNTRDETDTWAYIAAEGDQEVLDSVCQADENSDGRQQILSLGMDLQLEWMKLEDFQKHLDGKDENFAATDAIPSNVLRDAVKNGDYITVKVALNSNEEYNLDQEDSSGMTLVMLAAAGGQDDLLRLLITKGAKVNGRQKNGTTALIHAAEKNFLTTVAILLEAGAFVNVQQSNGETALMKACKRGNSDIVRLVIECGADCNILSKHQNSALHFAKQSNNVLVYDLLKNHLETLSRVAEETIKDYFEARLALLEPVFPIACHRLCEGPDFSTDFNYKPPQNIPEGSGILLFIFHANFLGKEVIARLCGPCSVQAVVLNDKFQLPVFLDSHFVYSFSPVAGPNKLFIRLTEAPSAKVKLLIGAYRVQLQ
Sequence of DNA polymerase III PolC-type (Bacillus subtilis (strain 168)) (P13267 whole entry, looked up): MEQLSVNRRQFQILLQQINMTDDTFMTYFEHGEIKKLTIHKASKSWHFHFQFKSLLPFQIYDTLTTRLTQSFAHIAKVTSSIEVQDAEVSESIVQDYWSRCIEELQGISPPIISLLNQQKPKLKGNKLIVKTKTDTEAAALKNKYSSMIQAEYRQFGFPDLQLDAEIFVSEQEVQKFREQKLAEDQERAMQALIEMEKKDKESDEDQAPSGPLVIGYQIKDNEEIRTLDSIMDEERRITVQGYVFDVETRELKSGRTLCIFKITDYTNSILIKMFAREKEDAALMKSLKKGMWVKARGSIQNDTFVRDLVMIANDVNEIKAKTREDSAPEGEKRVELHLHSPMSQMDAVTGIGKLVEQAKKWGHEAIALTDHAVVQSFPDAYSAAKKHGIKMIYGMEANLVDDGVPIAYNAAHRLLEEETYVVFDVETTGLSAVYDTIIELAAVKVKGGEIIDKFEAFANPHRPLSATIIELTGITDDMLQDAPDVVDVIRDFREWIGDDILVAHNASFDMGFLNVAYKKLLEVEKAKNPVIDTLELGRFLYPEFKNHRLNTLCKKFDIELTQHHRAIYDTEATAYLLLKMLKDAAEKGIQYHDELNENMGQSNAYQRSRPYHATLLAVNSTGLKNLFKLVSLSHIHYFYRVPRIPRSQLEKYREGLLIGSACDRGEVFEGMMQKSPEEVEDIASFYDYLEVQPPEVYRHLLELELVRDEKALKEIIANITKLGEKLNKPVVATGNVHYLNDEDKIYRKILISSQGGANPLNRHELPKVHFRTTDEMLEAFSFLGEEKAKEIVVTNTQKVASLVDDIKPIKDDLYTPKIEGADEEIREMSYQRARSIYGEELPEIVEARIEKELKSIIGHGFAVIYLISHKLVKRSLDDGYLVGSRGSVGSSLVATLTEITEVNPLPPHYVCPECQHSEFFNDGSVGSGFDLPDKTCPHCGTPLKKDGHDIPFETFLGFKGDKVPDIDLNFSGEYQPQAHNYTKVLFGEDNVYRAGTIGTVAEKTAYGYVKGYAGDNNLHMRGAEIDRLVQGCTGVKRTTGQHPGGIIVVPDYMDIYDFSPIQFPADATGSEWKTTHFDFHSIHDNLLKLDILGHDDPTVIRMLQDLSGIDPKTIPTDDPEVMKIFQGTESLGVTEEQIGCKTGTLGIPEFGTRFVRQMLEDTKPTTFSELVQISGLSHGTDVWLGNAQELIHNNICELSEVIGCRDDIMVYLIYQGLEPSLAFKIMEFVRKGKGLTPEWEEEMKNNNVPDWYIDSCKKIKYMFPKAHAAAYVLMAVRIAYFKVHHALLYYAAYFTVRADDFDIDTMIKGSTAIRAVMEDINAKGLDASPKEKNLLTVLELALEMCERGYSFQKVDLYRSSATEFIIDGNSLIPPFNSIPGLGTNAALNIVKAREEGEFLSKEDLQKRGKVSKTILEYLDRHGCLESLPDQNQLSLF
Sequence of Ubiquitin carboxyl-terminal hydrolase 2 (Homo sapiens) (O75604 whole entry, looked up): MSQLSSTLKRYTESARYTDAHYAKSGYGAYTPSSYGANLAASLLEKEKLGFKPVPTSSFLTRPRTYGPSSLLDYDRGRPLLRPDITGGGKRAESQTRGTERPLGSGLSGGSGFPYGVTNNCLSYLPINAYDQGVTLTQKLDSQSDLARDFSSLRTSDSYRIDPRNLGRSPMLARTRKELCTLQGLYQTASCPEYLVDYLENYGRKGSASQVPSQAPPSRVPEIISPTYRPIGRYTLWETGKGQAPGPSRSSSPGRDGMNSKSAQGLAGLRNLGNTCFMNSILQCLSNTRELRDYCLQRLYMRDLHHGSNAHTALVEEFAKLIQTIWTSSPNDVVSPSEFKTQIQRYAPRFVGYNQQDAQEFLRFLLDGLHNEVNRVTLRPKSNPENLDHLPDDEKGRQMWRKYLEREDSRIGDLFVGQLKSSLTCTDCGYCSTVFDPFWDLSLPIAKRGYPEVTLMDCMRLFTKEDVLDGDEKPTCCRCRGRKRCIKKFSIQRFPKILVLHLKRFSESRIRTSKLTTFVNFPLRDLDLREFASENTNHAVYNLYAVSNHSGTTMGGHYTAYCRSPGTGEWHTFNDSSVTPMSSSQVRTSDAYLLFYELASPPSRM
Sequence of ATP-dependent 6-phosphofructokinase (Trypanosoma brucei brucei) (O15648 whole entry, looked up): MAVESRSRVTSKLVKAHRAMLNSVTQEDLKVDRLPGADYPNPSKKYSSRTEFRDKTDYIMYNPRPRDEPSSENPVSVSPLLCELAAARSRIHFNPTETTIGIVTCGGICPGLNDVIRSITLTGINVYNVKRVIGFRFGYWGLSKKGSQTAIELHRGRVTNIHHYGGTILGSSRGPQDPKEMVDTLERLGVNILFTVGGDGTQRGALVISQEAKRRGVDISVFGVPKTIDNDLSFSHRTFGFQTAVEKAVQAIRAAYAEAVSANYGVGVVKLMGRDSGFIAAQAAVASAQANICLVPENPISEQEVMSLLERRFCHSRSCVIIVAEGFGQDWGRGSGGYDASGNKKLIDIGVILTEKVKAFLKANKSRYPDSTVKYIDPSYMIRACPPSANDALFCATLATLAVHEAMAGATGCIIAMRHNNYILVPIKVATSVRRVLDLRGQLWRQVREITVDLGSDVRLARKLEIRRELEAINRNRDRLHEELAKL
Sequence of Peptidyl-prolyl cis-trans isomerase NIMA-interacting 1 (Homo sapiens) (Q13526 whole entry, looked up): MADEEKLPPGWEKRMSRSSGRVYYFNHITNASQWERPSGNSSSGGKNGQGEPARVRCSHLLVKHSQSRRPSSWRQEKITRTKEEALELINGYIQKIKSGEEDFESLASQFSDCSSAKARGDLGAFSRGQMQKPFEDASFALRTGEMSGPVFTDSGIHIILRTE

C[C@H](Cc1ccccc1)Nc1ncnc2c1ncn2[C@@H]1O[C@H](CO)[C@@H](O)[C@H]1O
inactive: outcome [1] | outcome [2] | Potency [3] | Potency [4] | Potency [5] | outcome [6] | outcome [7] | Potency [8] | outcome [9] | Potency [10] | Potency [11] | Potency [12] | outcome [13] | outcome [14] | outcome [15] | outcome [16] | Potency [17] | Potency [18] | outcome [19] | Potency [20] | Potency [21] | Potency [22] | Potency [23] | outcome [24] | outcome [25] | outcome [26] | outcome [27] | outcome [28] | outcome [29]
6.66%: viability change [15]
